Compound activity from PubChem BioAssay.
Compounds with a hit are over-represented: about 2% of the library has one in this group of screens.
Autophagy HCS: autophagy modulators in MEF cells, primary screen, imaging, high-content, MEF GFP-LC3; MEF GFP-LC3 puncta imaging; test concentration mostly 10 µM; calls only at 10 µM (by protocol); 0.98% of 190,000 active; AID 463193, 2010;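 active means percentage of spot-positive cells more than 3 SD above its plate mean, without a fluorescence outlier flag or 80% toxicity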;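 further: spot-positive cell cutoff set from DMSO-treated cells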
eIF4E 4G PPI: eIF4E–eIF4G protein interaction inhibitors, primary screen, biochemical, uHTS, TR-FRET, eIF4GI fragment; Eukaryotic translation initiation factor 4E (Mus musculus) + Eukaryotic translation …; TR-FRET eIF4E-eIF4GI(517-606) binding, 2 h; inhibition, % at 21.7 µM; 0.37% of 220,000 active; AID 782, 2007;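 active means inhibition above about 30%, limit read from the data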;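 further: 0% = full FRET control wells and 100% = background wells lacking eIF4GI fragment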
Ins promoter up: insulin promoter activators in MIN6 cells, imaging, high-content screening, mouse beta cells; MIN6 insulin promoter-GFP reporter; stronger effect = higher value; z-score at 5 µM; 0.3% of 190,000 active; AID 1625, 2009;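 active means z-score above 3 at 5 µM with at least 500 cells counted in the well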
Insulin prom inh: inhibitors of insulin promoter-driven GFP, primary screen, imaging, TRM-6 cells (human fetal islet line), eGFP reporter, cell count; reporter expression induced with tamoxifen; inhibition, % at 2 µM; 0.9% of 130,000 active; AID 1273, 2008;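 active means inhibition above the mean plus 3 SD, with well images judged a real hit on visual review, cut at about 60% in these data, passing the limit was not always enough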
PERK inh: block of dimerizer-induced PERK translation repression, primary screen, PERK inhibitor project, CHO PERK-DD cells, SEAP luminescence, HTS | inhibition, % at 5.6 µM | 0.17% of 220,000 active | CHO PERK-DD fusion, SEAP luminescence translation reporter | Eukaryotic translation initiation factor 2-alpha kinase 3 (Homo sapiens), Q9NZJ5;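 active means inhibition above the mean inhibition of all tested compounds plus 3 SD, set separately per screening campaign, cut at about 2.9% in these data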;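 further: PERK kinase domain activated by AP20187 dimerizer at 100 nM; 0% = DMSO with dimerizer and 100% = rapamycin at 8.4 µM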
Target sequence (Q9NZJ5 whole entry, looked up, the tested form may be a part): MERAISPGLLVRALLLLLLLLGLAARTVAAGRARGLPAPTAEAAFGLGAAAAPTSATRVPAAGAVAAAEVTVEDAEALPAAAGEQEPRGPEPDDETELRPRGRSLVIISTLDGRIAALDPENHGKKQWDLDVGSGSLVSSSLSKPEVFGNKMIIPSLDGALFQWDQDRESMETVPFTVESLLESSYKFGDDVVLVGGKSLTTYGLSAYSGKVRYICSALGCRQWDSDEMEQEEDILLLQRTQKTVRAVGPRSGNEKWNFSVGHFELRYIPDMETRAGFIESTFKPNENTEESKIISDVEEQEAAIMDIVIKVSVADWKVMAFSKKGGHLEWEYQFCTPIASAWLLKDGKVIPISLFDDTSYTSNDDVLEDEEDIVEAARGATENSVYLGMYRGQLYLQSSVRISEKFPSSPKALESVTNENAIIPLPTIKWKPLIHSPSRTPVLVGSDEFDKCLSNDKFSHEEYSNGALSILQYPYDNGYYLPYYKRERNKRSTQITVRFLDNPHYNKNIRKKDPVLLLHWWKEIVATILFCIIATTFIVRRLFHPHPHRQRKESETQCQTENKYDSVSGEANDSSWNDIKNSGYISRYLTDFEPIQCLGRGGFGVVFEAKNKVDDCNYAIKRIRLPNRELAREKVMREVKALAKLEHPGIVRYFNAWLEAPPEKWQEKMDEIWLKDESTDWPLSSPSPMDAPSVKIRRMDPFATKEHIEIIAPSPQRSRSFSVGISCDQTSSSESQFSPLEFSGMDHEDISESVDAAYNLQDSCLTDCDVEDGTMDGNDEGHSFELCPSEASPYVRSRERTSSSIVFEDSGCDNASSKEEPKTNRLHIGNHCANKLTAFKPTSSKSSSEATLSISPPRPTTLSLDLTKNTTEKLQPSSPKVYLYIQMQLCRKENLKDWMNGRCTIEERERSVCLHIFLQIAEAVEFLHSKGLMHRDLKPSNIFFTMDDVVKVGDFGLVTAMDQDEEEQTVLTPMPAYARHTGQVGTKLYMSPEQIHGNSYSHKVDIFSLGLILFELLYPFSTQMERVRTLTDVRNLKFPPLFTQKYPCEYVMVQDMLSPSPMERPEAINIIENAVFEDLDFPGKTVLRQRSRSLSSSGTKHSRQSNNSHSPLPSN
* marks the source's active call; other numbers are inactive results; [ ] = another dose, or the depositor's remark.

Cn1cnc(S(=O)(=O)Nc2ccccc2C(=O)NCC2CC2)c1 was read as eIF4E 4G PPI -6, Ins promoter up -0.65 and PERK inh 1.
For CCCc1nc2cc(CC(=O)OC)ccc2o1 the results were Autophagy HCS inactive, eIF4E 4G PPI 5, Insulin prom inh 51 and PERK inh 3.1*.
Cc1nn(-c2ccccc2)c(Cl)c1/C=N/Nc1nc2ccccc2n1C was read as Autophagy HCS inactive, eIF4E 4G PPI -2, Ins promoter up -0.95, Insulin prom inh 78* and PERK inh -1.
COc1ccc(/C=N/NC(=O)CCNc2n[nH]c(=O)[nH]c2=O)c(OC)c1 was read as Autophagy HCS active, eIF4E 4G PPI 1, Ins promoter up 1.3, Insulin prom inh 3 and PERK inh 1.
For COc1ccc(-c2c(C#N)c(N)nc3sc(C(=O)c4ccc(C)cc4)c(N)c23)cc1 the results were Autophagy HCS active, eIF4E 4G PPI 2, Ins promoter up 0.19, Insulin prom inh -3 and PERK inh 0.
Screening Cc1cc(=O)[nH]c2c1c(C)nn2C(C)(C)C returned eIF4E 4G PPI 2, Ins promoter up 0.07 and PERK inh 1.
For COc1cc(OC)c(NC(=O)c2c(-c3ccccc3)noc2C)cc1Cl the results were Autophagy HCS inactive, eIF4E 4G PPI 5, Ins promoter up -0.38, Insulin prom inh 79* and PERK inh -1.
Screening CCNC(=O)C1=C(O)c2sccc2N(C)S1(=O)=O returned Autophagy HCS inactive, eIF4E 4G PPI 37*, Ins promoter up -0.24, Insulin prom inh -31 and PERK inh 0.
Cc1cccc2cc(CN(Cc3ccco3)S(=O)(=O)c3ccc4c(c3)OCCO4)c(=O)[nH]c12 was read as Autophagy HCS active, eIF4E 4G PPI -3, Ins promoter up -0.03 and PERK inh 0.
O=C(Nc1ccc2c(c1)nc1n2CCOC1)c1ccco1 was read as Autophagy HCS inactive, eIF4E 4G PPI -3, Ins promoter up 0.39 and PERK inh 1.
C=CCN1C(=O)S/C(=C\c2ccc(N3CCOCC3)cc2C)C1=O was read as Autophagy HCS active, eIF4E 4G PPI 8, Ins promoter up 0.61, Insulin prom inh 11 and PERK inh 1.
For Cc1ccc(/C=N/NC(=O)Cn2cncn2)cc1 the results were Autophagy HCS inactive, eIF4E 4G PPI 0 and PERK inh 1.
For O=C(CCCC(=O)N/N=C/c1ccccc1C(=O)O)N/N=C/c1ccccc1C(=O)O the results were eIF4E 4G PPI -4, Ins promoter up -0.12 and PERK inh 3.5*.
For CC(=O)c1ccc2c(c1)C1C=CCC1C(C(=O)O)N2 (centres undefined) the results were Autophagy HCS inactive, eIF4E 4G PPI 31*, Ins promoter up 2.1, Insulin prom inh 19 and PERK inh 0.
CCCOC(=O)C1=C(C)NC2=C(C(=O)CCC2)C1c1cccc(OC)c1OC (centres undefined) was read as Autophagy HCS inactive, eIF4E 4G PPI 7, Insulin prom inh -73 and PERK inh -2.
CN(NS(=O)(=O)c1ccc(Cl)cc1)c1ncc(C(F)(F)F)cc1Cl was read as Autophagy HCS inactive, eIF4E 4G PPI 1, Ins promoter up inconclusive and PERK inh 1.
O=C(CCC(=O)c1cccs1)c1cccs1 was read as Autophagy HCS inactive, eIF4E 4G PPI 2, Insulin prom inh 81* and PERK inh 1.
`COC(=O)C1CCN(c2ccc(C(N)=O)cc2[N+](=O)[O-])CC1` gave Autophagy HCS inactive, eIF4E 4G PPI 3, Ins promoter up 0.2 and PERK inh 1.
For Cc1c2c(n3c(nc4ccccc43)c1C#N)N(c1ccccc1)CC2 the results were Autophagy HCS active, eIF4E 4G PPI -3, Ins promoter up 0.24, Insulin prom inh -25 and PERK inh 0.
For O=c1oc2ccc3ccccc3c2cc1-c1nnc(-c2ccccc2)o1 the results were Autophagy HCS inactive, eIF4E 4G PPI -44 and PERK inh 1.
`N#C/C(=C/c1ccccc1)C(=O)NCc1ccccc1` gave Autophagy HCS inactive, eIF4E 4G PPI -6, Ins promoter up 0.62 and PERK inh 1.
Screening O=c1c(Br)c(Br)cnn1-c1ccccc1 returned Autophagy HCS inactive, eIF4E 4G PPI -4, Ins promoter up inconclusive and PERK inh 1.
Screening CCc1cccc2c(SC(C)C(=O)NCC3CCCO3)nc(-c3ccccc3)nc12 (centres undefined) returned Autophagy HCS inactive, eIF4E 4G PPI -14, Ins promoter up -0.21, Insulin prom inh 4 and PERK inh 0.
Screening CCCCOC(=O)C(C)Nc1n[nH]c(=O)[nH]c1=O (centres undefined) returned Autophagy HCS inactive, eIF4E 4G PPI 9, Insulin prom inh 13 and PERK inh 2.9*.
O=C(Nc1ccc(Cl)cc1F)C1CC1 was read as Autophagy HCS inactive, eIF4E 4G PPI 3, Ins promoter up -0.27, Insulin prom inh 32 and PERK inh 1.
For COc1cc(OC)c(NC(=O)CCc2nc(-c3cccs3)no2)cc1Cl the results were Autophagy HCS inactive, eIF4E 4G PPI -6, Ins promoter up -0.05, Insulin prom inh -31 and PERK inh 0.
`c1ccc(-c2ccccc2-c2nc(-c3ccncc3)no2)cc1` gave Autophagy HCS inactive, eIF4E 4G PPI 3, Ins promoter up 0.14, Insulin prom inh 79* and PERK inh -1.
For COc1cc(/C=C2\SC(=O)N(c3cccc(Cl)c3)C2=O)cc([N+](=O)[O-])c1O the results were Autophagy HCS inactive, eIF4E 4G PPI 61*, Ins promoter up -0.99 and PERK inh 1.
`Nc1nnnn1/N=C/c1ccc(O)cc1` gave Autophagy HCS inactive, eIF4E 4G PPI 2 and PERK inh 1.
Screening Cc1ccc(N2C(=O)C(F)(F)C2c2ccccc2)cc1 (centres undefined) returned Autophagy HCS inactive, eIF4E 4G PPI 2, Ins promoter up 1.2, Insulin prom inh -7 and PERK inh 0.
For COc1ccc2[nH]c3c(NCCC4=CCCCC4)ncnc3c2c1 the results were Autophagy HCS inactive, eIF4E 4G PPI 6, Insulin prom inh 65* and PERK inh 2.
